Source: ChEMBL document CHEMBL3433997, “St. Jude Leishmania screening dataset” (2016)

Columns and labels:
Assay type in all cases: functional
[1] = molecular target: Solute carrier family 2, facilitated glucose transporter member 1 (Homo sapiens) (UniProt P11166); assay: ST_JUDE_LEISH: Cytotoxicity at 2uM final concentration against transgenic Leishmania Mexicana promastigotes LmGLUT1 that are glucose transport deficient and complemented with the human glucose transporter GLUT1. Activity is measured by DNA content using SYBR green in vitro
Solute carrier family 2, facilitated glucose transporter member 1 (Homo sapiens), sequence (P11166 whole entry): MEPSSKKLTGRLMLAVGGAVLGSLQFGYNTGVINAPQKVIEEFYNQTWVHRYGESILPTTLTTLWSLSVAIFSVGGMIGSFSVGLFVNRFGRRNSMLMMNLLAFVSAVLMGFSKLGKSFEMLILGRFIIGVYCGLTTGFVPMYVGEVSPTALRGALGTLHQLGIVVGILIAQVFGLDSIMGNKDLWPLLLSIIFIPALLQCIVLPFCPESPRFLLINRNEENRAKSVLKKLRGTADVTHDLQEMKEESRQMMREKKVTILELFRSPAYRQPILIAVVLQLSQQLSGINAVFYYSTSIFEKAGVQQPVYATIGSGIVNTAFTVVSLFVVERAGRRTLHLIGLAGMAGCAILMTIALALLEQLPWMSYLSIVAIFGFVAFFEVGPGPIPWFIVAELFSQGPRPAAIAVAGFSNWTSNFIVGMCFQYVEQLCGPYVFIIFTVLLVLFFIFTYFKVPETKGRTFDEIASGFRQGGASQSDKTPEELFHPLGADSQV

[2] = molecular target: Hexose transporter 1 (Plasmodium falciparum) (UniProt O97467); assay: ST_JUDE_LEISH: Cytotoxicity at 2uM final concentration against transgenic Leishmania Mexicana promastigotes LmPfHT that are glucose transport deficient and complemented with the Plasmodium falciparum hexose transporter. Activity is measured by DNA content using SYBR green in vitro
[3] = molecular target: Glucose transporter (Leishmania mexicana) (UniProt O61059); assay: ST_JUDE_LEISH: Cytotoxicity at 2uM final concentration against transgenic Leishmania Mexicana promastigotes LmGT2 that are glucose transport deficient and complemented with the L. Mexicana glucose transporter 2. Activity is measured by DNA content using SYBR green in vitro

Row | SMILES | inhibition [1] | inhibition [2] | inhibition [3]
1 | CCCCc1cc(NC2CCN(C)CC2)nc(Nc2ccccc2)n1 | 10.5% | 8.07% | 8.76%
2 | CC(C)S(=O)(=O)N1CCN(Cc2ccc3c(c2)nc(NC(=O)c2ccsc2)n3C[C@H](O)c2ccccc2)CC1 | 2.63% | 1% | -0.17%
3 | Cc1ccc(NC(=O)c2ccc(N3CCN(c4ccncc4)CC3)cc2)cc1F | 68% | 74.7% | 82.4%
4 | Cc1nc(C)c(-c2ccc(C(=O)c3ccccc3)cc2)c(O)c1Br | 5.44% | 5.49% | 5.35%
5 | CC1(C)N=C(N)N=C(N)N1c1ccc(Cl)cc1 | 5.04% | 4.91% | 4.69%
6 | Fc1ccc2[nH]c(-c3cccc(-c4cccc(CN5CCN(c6cnccn6)CC5)c4)c3)nc2c1 | 7.08% | 5.74% | 4.27%
7 | CC(=O)Nc1ccc(CN(Cc2ccc(OC(C)(C)C)cc2)Cc2ccc3c(c2)OCCO3)cc1 | 7.25% | 3.27% | 6.45%
8 | CCOC(=O)CC[C@H](NC(=O)c1ccc(NS(=O)(=O)c2ccc(-c3cnc(N)[nH]c3=O)cc2)cc1)C(=O)OCC | 4.2% | 5.08% | 4.7%
9 | CC(=NNC(S)=NCCc1ccccn1)c1ccccn1 | 7.78% | 4.39% | 6.19%
10 | O=C(C=Cc1ccccc1)Nc1ccc(C#CC=Cc2ccc(NC(=O)C=Cc3ccccc3)cc2)cc1 | 2.7% | 2.84% | 2.16%
11 | Cc1nc(-c2cccc(Nc3nccc(NCC(O)c4ccccc4)n3)c2)cs1 (stereo unspecified) | 1.43% | 0.76% | 2.14%
12 | COc1ccc(-c2ccc(CN(C)C3CCC(NC(=O)c4cc5ccccc5[nH]4)CC3)cc2)cn1 (stereo unspecified) | -1.44% | -1.14% | -1.54%
